Where “and” joins values, the source holds several entries; their conditions need not be identical. Equal entries are not always repeated. Results filed as inconclusive are left out. More than one record can exist for a structure, and the calls need not agree. Calls of active or inactive are those of the source. Unless noted, calls follow the shape of the dose curve; as a rule, active = well fitted curve in the direction sought with a large enough effect in the repeat runs; inconclusive = weak or mixed curves; inactive = no such curve, though single readings can be large; an effect the other way counts as inactive or inconclusive.
Tests used:
[1] = Caspase-3/7 induction in HepG2 cells by small molecules, qHTS assay (AID 1346978); also: nearly all actives have a fitted effect of over 15% in size; also: potency is read from the fitted curve at half-maximal effect
Outline: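 Wild-type HepG2 cells, 2,000/well, settled 5 hr at 37 C and 5% CO2, then compound-treated for 17 hr; caspase-3/7 activity read by luminescent Caspase-Glo 3/7 after 30 min at room temperature.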

[2] = Caspase-3/7 induction in CHO-K1 cells by small molecules, qHTS cell viability counter screen (AID 1346979); also: nearly all actives have a fitted effect of over 35% in size; also: potency is read from the fitted curve at half-maximal effect
Outline: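 Multiplexed with Caspase-Glo 3/7 in CHO-K1 cells, this counter screen added CellTiter-Fluor after 16hr of compound exposure and recorded fluorescence 1hr later.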

[3] = Caspase-3/7 induction in CHO-K1 cells by small molecules, qHTS assay (AID 1346980); also: nearly all actives have a fitted effect of over 15% in size; also: potency is read from the fitted curve at half-maximal effect
Outline: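 Wild-type CHO-K1 cells exposed to compounds for 17hr at 37 C, 5% CO2. Caspase-3/7 activity then measured by Caspase-Glo 3/7 luminescence after 30min at room temperature.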

[4] = Caspase-3/7 induction in HepG2 cells by small molecules, qHTS cell viability counter screen (AID 1346981); also: nearly all actives have a fitted effect of over 30% in size; also: potency is read from the fitted curve at half-maximal effect; as to activity change, negative = cytotoxicity: series mostly up to about 92 µM
Outline: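 Multiplexed with the caspase-3/7 assay: HepG2 cells, 16 hr compound treatment, CellTiter-Fluor viability detection by fluorescence.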

[5] = target: Acetylcholinesterase (Homo sapiens) (UniProt P22303); assay: Acetylcholinesterase (AChE) small molecule antagonists: colormetric cell-based qHTS assay (AID 1347395; calls by dose curve; also: nearly all actives have a fitted effect of over 30% in size; also: potency is read from the fitted curve at half-maximal effect)
Outline: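 In this cell-based qHTS, attached SH-SY5Y cells were treated with test chemicals for 30 min, after which acetylthiocholine hydrolysis was followed by DTNB colour development over 90 min at 37 C.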

[6] = target: Acetylcholinesterase (Homo sapiens) (UniProt P22303); assay: Acetylcholinesterase (AChE) small molecule antagonists: enzyme-based qHTS assay (AID 1347397; calls by dose curve; also: nearly all actives have a fitted effect of over 55% in size; also: potency is read from the fitted curve at half-maximal effect); details: Potency: AChE enzyme activity inhibition; outcome: AChE enzyme activity inhibition
Outline: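 Recombinant human AChE (50 mU/mL) preincubated with compound 30 min at room temperature; acetylthiocholine plus DTNB then added, and thiocholine formation read colorimetrically after 10 min at room temperature. DMSO served as vehicle control.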

[7] = target: Acetylcholinesterase (Homo sapiens) (UniProt P22303); assay: Acetylcholinesterase (AChE) small molecule antagonists: fluorescence cell-based qHTS assay (AID 1347398; calls by dose curve; also: nearly all actives have a fitted effect of over 50% in size; also: potency is read from the fitted curve at half-maximal effect); details: Potency: AChE activity; outcome: AChE activity
Outline: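 SH-SY5Y cells (2000/well), attached overnight, incubated with compound 30 min at 37 C. Acetylthiocholine plus Thiolite Green then added for 40 min at room temperature. Thiocholine fluorescence (Ex/Em 490/520 nm) reports cellular AChE activity.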

[8] = target: Nuclear receptor subfamily 1 group I member 2 (Homo sapiens) (UniProt O75469); assay: Human pregnane X receptor (PXR) small molecule agonists, qHTS assay (AID 1346982); also: nearly all actives have a fitted effect of over 35% in size; also: potency is read from the fitted curve at half-maximal effect
Outline: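 We seeded PXR-Luc HepG2 cells in assay medium containing 5% charcoal-stripped FBS, added compounds 5 hr later, incubated 24 hr, and read luminescence with ONE-Glo reagent.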

[9] = target: Nuclear receptor subfamily 1 group I member 2 (Homo sapiens) (UniProt O75469); assay: CYP3A4 induction through human pregnane X receptor (PXR) by small molecules, qHTS assay (AID 1346984); also: nearly all actives have a fitted effect of over 40% in size
Outline: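 qHTS, concentration-response format: HepG2 DPX-2 line, PXR/CYP3A4-luc. Exposure 24 h, 37C. Substrate Luciferin-IPA 3uM final, 3 h. Detection One-Glo, 30 min RT.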

[10] = target: Nuclear receptor subfamily 1 group I member 2 (Homo sapiens) (UniProt O75469); assay: Human pregnane X receptor (PXR) activation by small molecules, qHTS assay (AID 1346985); also: nearly all actives have a fitted effect of over 40% in size; also: potency is read from the fitted curve at half-maximal effect
Outline: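 DPX-2 cells (HepG2 co-transfected with a PXR response element and a CYP3A4-promoter luciferase construct) were seeded at 2,000 per well, rested 5 hr at 37C, then exposed to DMSO-dissolved compounds for 24 hr. Activation was read as luciferase luminescence.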
% is scaled to controls: 0 for no effect and ±100 for the full control effect.

Chain of Nuclear receptor subfamily 1 group I member 2 (Homo sapiens) (O75469 whole entry, looked up): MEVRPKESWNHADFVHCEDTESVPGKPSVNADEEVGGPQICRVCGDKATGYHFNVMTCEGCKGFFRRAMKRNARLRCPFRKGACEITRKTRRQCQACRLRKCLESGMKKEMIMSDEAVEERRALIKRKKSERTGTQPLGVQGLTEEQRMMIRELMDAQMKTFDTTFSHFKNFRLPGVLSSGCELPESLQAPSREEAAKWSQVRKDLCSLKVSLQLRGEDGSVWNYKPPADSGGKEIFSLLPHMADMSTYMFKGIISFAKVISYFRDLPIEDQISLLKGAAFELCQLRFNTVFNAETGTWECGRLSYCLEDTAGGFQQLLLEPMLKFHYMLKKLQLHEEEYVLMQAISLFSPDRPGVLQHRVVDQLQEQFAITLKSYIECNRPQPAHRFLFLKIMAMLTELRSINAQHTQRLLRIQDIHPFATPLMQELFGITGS
Chain of Acetylcholinesterase (Homo sapiens) (P22303 whole entry, looked up): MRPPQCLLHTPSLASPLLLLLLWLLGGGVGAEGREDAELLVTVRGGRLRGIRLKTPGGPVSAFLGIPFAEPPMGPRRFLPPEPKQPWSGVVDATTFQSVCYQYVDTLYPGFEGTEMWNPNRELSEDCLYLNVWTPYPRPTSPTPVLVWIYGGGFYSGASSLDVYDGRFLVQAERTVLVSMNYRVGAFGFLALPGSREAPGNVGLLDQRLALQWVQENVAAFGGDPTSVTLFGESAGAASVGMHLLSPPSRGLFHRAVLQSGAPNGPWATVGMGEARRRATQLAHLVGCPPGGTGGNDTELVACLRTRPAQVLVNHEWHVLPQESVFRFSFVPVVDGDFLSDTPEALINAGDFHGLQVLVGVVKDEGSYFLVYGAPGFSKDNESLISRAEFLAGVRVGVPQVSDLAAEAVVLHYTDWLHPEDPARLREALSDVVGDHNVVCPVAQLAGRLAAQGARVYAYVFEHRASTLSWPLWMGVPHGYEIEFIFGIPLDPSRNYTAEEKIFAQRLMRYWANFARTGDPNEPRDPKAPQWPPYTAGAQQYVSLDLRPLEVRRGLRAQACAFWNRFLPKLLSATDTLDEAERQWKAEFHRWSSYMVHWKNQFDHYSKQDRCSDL

CCCN(CCOc1c(Cl)cc(Cl)cc1Cl)C(=O)n1ccnc1
active: Potency [2] 62.4 µM | Potency [4] 62.4 µM
inactive: Potency [1] | Potency [3] | Potency [5] | Potency [6]

C[C@]12C=CC3=C4CCC(=O)C=C4CC[C@H]3[C@@H]1CC[C@@H]2O
active: Potency [2] 60.7 µM and 46.1 µM
inactive: Potency [1] | Potency [3] | Potency [4] | Potency [6]

CC(=O)NNc1ccccc1
inactive: Potency [1] | Potency [3] | Potency [4]

O=C(O)C(O)C(O)C(=O)O (centres undefined)
inactive: Potency [1] | Potency [2] | Potency [3] | Potency [4] | Potency [5] | Potency [6] | Potency [7]

CCC1(CCC(C)C)C(=O)NC(=O)NC1=O
inactive: Potency [1] | Potency [2] | Potency [3] | Potency [4] | Potency [5] | Potency [6] | Potency [7]

COc1ccc2c(c1OC)C(=O)O[C@H]2[C@@H]1c2cc3c(cc2CCN1C)OCO3
active: Potency [2] 11.9 µM | Potency [4] 11.9 µM
inactive: Potency [1] | Potency [3] | Potency [6] | Potency [7]

CCCN(CCC)C(=O)Cc1c(-c2ccc(Cl)cc2)nc2ccc(Cl)cn12
active: Potency [2] 33.5 µM
inactive: Potency [1] | Potency [3] | Potency [5] | Potency [6] | Potency [7]

COC(=O)C1(O)c2ccccc2-c2ccccc21
inactive: Potency [1] | Potency [2] | Potency [3] | Potency [4] | Potency [5] | Potency [6] | Potency [7]

O=C(O)C(F)(F)C(F)(F)C(F)(F)C(F)(F)C(F)(F)F
inactive: Potency [1] | Potency [3] | Potency [4] | Potency [8] | Potency [6]

Oc1cccc(Cl)c1
inactive: Potency [1] | Potency [2] | Potency [3] | Potency [4] | Potency [5] | Potency [6] | Potency [7]

O=[N+]([O-])/C=C/c1ccccc1
active: Potency [2] 6.97 µM and 12.2 µM | Potency [4] 31.1 µM and 61.1 µM
inactive: Potency [3]

CN(C)C(=O)Nc1cccc(OC(=O)NC(C)(C)C)c1
inactive: Potency [1] | Potency [2] | Potency [3] | Potency [4] | Potency [6] | Potency [7]

Nc1ccc2c(c1)Cc1ccccc1-2
inactive: Potency [1] | Potency [2] | Potency [3] | Potency [4] | Potency [6]

CCC(C)(C)c1ccc(O)c(C(C)(C)CC)c1
active: Potency [1] 21.7 µM | Potency [2] 48 µM and 27.3 µM
inactive: Potency [4] | Potency [5] | Potency [6] | Potency [7]
inactive and 17.2 µM (active): Potency [3]

ClCc1ccccc1Cl
inactive: Potency [1] | Potency [2] | Potency [3] | Potency [4] | Potency [5] | Potency [6] | Potency [7]

CCOC(=O)c1cn2nc(OP(=S)(OCC)OCC)cc2nc1C
active: Potency [7] 39.9 µM
inactive: Potency [1] | Potency [3] | Potency [4]

CNC(=O)Oc1cccc(N=CN(C)C)c1
inactive: Potency [1] | Potency [3] | Potency [4] | Potency [8]
active: Potency [5] 3.99 µM | Potency [6] 20 µM

CCOP(=S)(S)OCC
inactive: Potency [1] | Potency [2] | Potency [3] | Potency [4] | Potency [6]
active: Potency [7] 42.1 µM

CC(C)(C)NCC(O)c1cc(Cl)c(N)c(C(F)(F)F)c1 (centres undefined)
inactive: Potency [1] | Potency [3] | Potency [8] | outcome [9] | Potency [10] | Potency [5] | Potency [6] | Potency [7]

Nc1c(Br)cc(Br)c2c1C(=O)c1ccccc1C2=O
active: Potency [2] 14.5 µM
inactive: caspase activation [1] 0.187% [at 19 µM] | caspase-3/7 activation [3] 3.36% [at 19 µM] | activity change, negative = cytotoxicity [4] -8.94% [at 19 µM] | activity, negative = inhibition [5] 1.8% [at 23.6 µM] | activity change, negative = inhibition [6] 0.0969% [at 23.6 µM] | activity change, negative = inhibition [7] 2.58% [at 23.8 µM]

OCC1CO1 (centres undefined)
inactive: Potency [1] | Potency [2] | Potency [3] | Potency [4] | Potency [5] | Potency [6] | Potency [7]

CCCC[P+](CC)(CCCC)CCCC (tested in a mixture with another compound)
inactive: Potency [1] | Potency [2] | Potency [3] | Potency [4] | Potency [6] | Potency [7]

COc1cc(C[C@@H](C)N)c(OC)cc1Br
inactive: Potency [1] | Potency [2] | Potency [3] | Potency [4] | Potency [5] | Potency [6] | Potency [7]

N#CC(C#N)=Cc1ccc(O)c(O)c1
inactive: Potency [1] | Potency [3] | Potency [4] | Potency [8] | Potency [6] | Potency [7]

CCc1cnc(C2=NC(C)(C(C)C)C(=O)N2)c(C(=O)O)c1 (centres undefined)
inactive: Potency [1] | Potency [2] | Potency [3] | Potency [4] | Potency [5] | Potency [6] | Potency [7]

C[Si](Cn1cncn1)(c1ccc(F)cc1)c1ccc(F)cc1
inactive: Potency [1] | Potency [3] | Potency [5] | Potency [6] | Potency [7]
active: Potency [8] 31.6 µM and 15.4 µM

N#CC1(N=NC2(C#N)CCCCC2)CCCCC1
inactive: Potency [1] | Potency [2] | Potency [3] | Potency [4] | Potency [6] | Potency [7]

O=C1CC[C@@]2(O)[C@H]3Cc4ccc(O)c5c4[C@@]2(CCN3CC2CC2)[C@H]1O5
inactive: Potency [1] | Potency [2] | Potency [3] | Potency [4] | Potency [5] | Potency [6] | Potency [7]

CCCCCCCCCCCC[N+](C)(C)CCOc1ccccc1
active: Potency [2] 43.3 µM | Potency [4] 61.1 µM | Potency [6] 63.3 µM
inactive: Potency [3] | Potency [5]

C=C(Cl)Cl
inactive: Potency [1] | Potency [3] | Potency [4] | Potency [6]
active: Potency [8] 58 µM

O=C(Cl)OCCOCCOC(=O)Cl
inactive: Potency [1] | Potency [3] | Potency [4] | Potency [8] | Potency [5] | Potency [6] | Potency [7]

COc1ccc(C(=O)c2c(C)n(CCN3CCOCC3)c3ccccc23)cc1
active: Potency [8] 9.44 µM | Potency [10] 14.1 µM
inactive: Potency [1] | Potency [3] | outcome [9] | Potency [6]

CC(C)(C#N)C(C)(C)C#N
inactive: Potency [1] | Potency [3] | Potency [4] | Potency [5] | Potency [6] | Potency [7]

C=C(C)C(=O)OCCCCOC(=O)C(=C)C
inactive: Potency [1] | Potency [2] | Potency [3] | Potency [4] | Potency [6] | Potency [7]

COc1cc(CC(C)N)c(OC)cc1Br (centres undefined)
inactive: Potency [1] | Potency [2] | Potency [3] | Potency [4] | Potency [5] | Potency [6] | Potency [7]

FC(Cl)(Cl)C(F)(Cl)Cl
inactive: Potency [1] | Potency [2] | Potency [3] | Potency [4] | Potency [6] | Potency [7]

O=C(O)c1ccc(=O)[nH]c1
inactive: Potency [1] | Potency [3] | Potency [4] | Potency [5] | Potency [6] | Potency [7]

C=CCOC(=O)C(C)(C)OC(=O)c1cc(-n2c(=O)cc(C(F)(F)F)n(C)c2=O)ccc1Cl
inactive: Potency [1] | Potency [3] | Potency [4] | Potency [5] | Potency [6] | Potency [7]
active: Potency [8] 4.24 µM

NCCc1cc(O)c(O)cc1O
inactive: Potency [1] | Potency [3] | Potency [4] | Potency [8] | outcome [9] | Potency [10] | Potency [6] | Potency [7]

N#CC(C#N)=C(C#N)C#N
inactive: Potency [1] | Potency [3] | Potency [8] | Potency [5] | Potency [6]

— PubChem BioAssay (Tox21)
